“And” between values parts separate entries of the source, which are not always exact repeats. Equal values may be shown once. Among all 5,500 compounds or so, about 2,000 (36%) were called active. Another 18% or so got no clear call; they are omitted. Cut-off read from the data, not from the text of the source: active = normalized growth mostly below about 0.91 (no sharp cut-off); inconclusive = no clear call, values can overlap the other calls; inactive = mostly above about 0.92. The list shows a part of the results.
Assay: chemical genetic growth profiling, strain panel (AID 1159580);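 note: tested at 20 µM; growth read once vehicle control cultures reached saturation at 30 °C; 1 = growth at the plate median or of vehicle wells; lower values mean less growth of the strain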
Conditions: S. cerevisiae deletion strains, growth OD

Measured: normalized growth

COc1cc2occc2c2oc(=O)ccc12
inactive: locus YAL021C, strain ccr4, stronger effect = lower value 1.01 | locus YAL026C, strain drs2, stronger effect = lower value 0.984 | locus YAL030W, strain snc1, stronger effect = lower value 1.01 | locus YBL061C, strain skt5, stronger effect = lower value 0.992 | locus YBR009C, strain hhf1, stronger effect = lower value 0.982 | locus YBR021W, strain FUR4, stronger effect = lower value 0.965 | locus YBR023C, strain chs3, stronger effect = lower value 1 | locus YBR171W, strain sec66, stronger effect = lower value 1.02 | locus YBR229C, strain ROT2, stronger effect = lower value 0.949 | locus YBR231C, strain swc5, stronger effect = lower value 0.962 | locus YBR279W, strain paf1, stronger effect = lower value 1.01 | locus YCL011C, strain gbp2, stronger effect = lower value 1.01 | locus YCL016C, strain dcc1, stronger effect = lower value 0.972 | locus YCL029C, strain bik1, stronger effect = lower value 0.931 | locus YCL069W, strain vba3, stronger effect = lower value 1.03 | locus YCR088W, strain abp1, stronger effect = lower value 1.02 | locus YDL005C, strain med2, stronger effect = lower value 1.01 | locus YDL035C, strain GPR1, stronger effect = lower value 0.92 | locus YDL040C, strain nat1, stronger effect = lower value 1.02 | locus YDL074C, strain BRE1, stronger effect = lower value 0.842 | locus YDL101C, strain DUN1, stronger effect = lower value 0.939 | locus YDL185W, strain tfp1, stronger effect = lower value 0.936 | locus YDR001C, strain nth1, stronger effect = lower value 1.01 | locus YDR069C, strain doa4, stronger effect = lower value 0.98 | locus YDR137W, strain rgp1, stronger effect = lower value 1.06 | locus YDR159W, strain sac3, stronger effect = lower value 1.01 | locus YDR162C, strain NBP2, stronger effect = lower value 0.873 | locus YDR297W, strain sur2, stronger effect = lower value 0.998 | locus YDR318W, strain mcm21, stronger effect = lower value 0.948 | locus YDR334W, strain swr1, stronger effect = lower value 0.969 | locus YDR335W, strain msn5, stronger effect = lower value 0.968 | locus YDR388W, stronger effect = lower value 0.979 | locus YDR392W, strain spt3, stronger effect = lower value 0.792 | locus YDR502C, strain sam2, stronger effect = lower value 0.984 | locus YEL003W, strain gim4, stronger effect = lower value 0.985 | locus YEL037C, strain rad23, stronger effect = lower value 1 | locus YEL061C, strain CIN8 (second series), stronger effect = lower value 1 | locus YER015W, strain faa2, stronger effect = lower value 1 | locus YER016W, strain bim1, stronger effect = lower value 1.02 | locus YER110C, stronger effect = lower value 0.936 | locus YER111C, strain swi4, stronger effect = lower value 1.02 | locus YER155C, strain BEM2, stronger effect = lower value 0.992 | locus YER167W, strain BCK2, stronger effect = lower value 0.967 | locus YFR010W, strain ubp6, stronger effect = lower value 0.957 | locus YGL078C, strain dbp3, stronger effect = lower value 1.02 | locus YGL086W, strain mad1, stronger effect = lower value 0.964 | locus YGL167C, strain pmr1, stronger effect = lower value 1.02 | locus YGL173C, strain kem1, stronger effect = lower value 1.01 | locus YGL227W, strain vid30, stronger effect = lower value 1.03 | locus YGL240W, strain doc1, stronger effect = lower value 0.92 | locus YGL248W, strain PDE1, stronger effect = lower value 0.964 | locus YGL253W, strain hxk2, stronger effect = lower value 1.01 | locus YGR078C, strain PAC10, stronger effect = lower value 0.95 | locus YGR135W, strain pre9, stronger effect = lower value 0.99 | locus YGR252W, strain gcn5, stronger effect = lower value 0.865 | locus YHR013C, strain ard1, stronger effect = lower value 1.08 | locus YHR027C, strain rpn1, stronger effect = lower value 0.998 | locus YHR030C, strain SLT2, stronger effect = lower value 0.982 and 0.967 | locus YHR079C, strain IRE1 (second series), stronger effect = lower value 0.984 | locus YHR079C, strain IRE1, stronger effect = lower value 0.958 | locus YHR094C, strain hxt1, stronger effect = lower value 0.975 | locus YHR129C, strain ARP1, stronger effect = lower value 0.98 | locus YHR142W, strain chs7, stronger effect = lower value 0.961 | locus YHR200W, strain rpn10, stronger effect = lower value 0.93 | locus YIL066C, strain RNR3, stronger effect = lower value 0.925 | locus YIL073C, strain SPO22, stronger effect = lower value 0.944 | locus YIL125W, strain kgd1, stronger effect = lower value 0.99 | locus YIR030C, strain dcg1, stronger effect = lower value 0.979 | locus YJL092W, strain hpr5, stronger effect = lower value 1.02 | locus YJL095W, strain BCK1 (second series), stronger effect = lower value 0.998 | locus YJL095W, strain BCK1, stronger effect = lower value 0.942 and 0.974 | locus YJL115W, strain asf1, stronger effect = lower value 0.991 | locus YJL134W, strain LCB3, stronger effect = lower value 0.967 | locus YJL154C, strain vps35, stronger effect = lower value 1.02 | locus YJL164C, strain tpk1, stronger effect = lower value 0.983 | locus YJL166W, strain qcr8, stronger effect = lower value 1.02 | locus YJL168C, strain set2, stronger effect = lower value 0.976 | locus YJL187C, strain SWE1 (second series), stronger effect = lower value 0.968 | locus YJL187C, strain SWE1, stronger effect = lower value 1.02 | locus YJR066W, strain TOR1, stronger effect = lower value 0.917 | locus YKL009W, strain mrt4, stronger effect = lower value 0.944 | locus YKL068W, stronger effect = lower value 1 | locus YKL085W, strain MDH1 (second series), stronger effect = lower value 0.991 | locus YKL085W, strain MDH1, stronger effect = lower value 0.991 | locus YKL160W, strain elf1, stronger effect = lower value 1.01 | locus YKL190W, strain CNB1, stronger effect = lower value 0.985 | locus YKR026C, strain gcn3, stronger effect = lower value 1.03 | locus YKR091W, strain srl3, stronger effect = lower value 1.02 | locus YLL001W, strain dnm1, stronger effect = lower value 1 | locus YLL026W, stronger effect = lower value 1.02 | locus YLL041C, strain sdh2, stronger effect = lower value 1 | locus YLR027C, strain aat2, stronger effect = lower value 1.01 | locus YLR039C, strain RIC1, stronger effect = lower value 1 | locus YLR058C, strain SHM2, stronger effect = lower value 0.976 | locus YLR102C, strain apc9, stronger effect = lower value 0.985 | locus YLR113W, strain HOG1, stronger effect = lower value 1 | locus YLR221C, strain rsa3, stronger effect = lower value 1.02 | locus YLR258W, strain gsy2, stronger effect = lower value 1.03 | locus YLR262C, strain YPT6 (second series), stronger effect = lower value 1.02 | locus YLR262C, strain YPT6, stronger effect = lower value 1.06 | locus YLR268W, strain sec22, stronger effect = lower value 0.887 | locus YLR342W, strain FKS1 (second series), stronger effect = lower value 0.944 | locus YLR342W, strain FKS1, stronger effect = lower value 1.02 | locus YLR370C, strain arc18, stronger effect = lower value 1.03 | locus YLR384C, strain iki3, stronger effect = lower value 1.01 | locus YLR418C, strain cdc73, stronger effect = lower value 0.914 | locus YML016C, strain PPZ1, stronger effect = lower value 0.956 | locus YML120C, strain ndi1, stronger effect = lower value 1.04 | locus YML124C, strain tub3, stronger effect = lower value 0.982 | locus YMR058W, strain fet3, stronger effect = lower value 0.988 | locus YMR078C, strain ctf18, stronger effect = lower value 0.967 | locus YMR125W, strain sto1, stronger effect = lower value 1.02 | locus YMR129W, stronger effect = lower value 1.04 | locus YMR205C, strain PFK2, stronger effect = lower value 1.03 | locus YMR223W, strain ubp8, stronger effect = lower value 0.957 | locus YMR231W, strain pep5, stronger effect = lower value 1.01 | locus YMR307W, strain GAS1, stronger effect = lower value 0.932 | locus YNL067W, strain RPL9B, stronger effect = lower value 0.99 | locus YNL071W, strain lat1, stronger effect = lower value 1 | locus YNL183C, strain NPR1, stronger effect = lower value 0.935 | locus YNL209W, strain ssb2, stronger effect = lower value 0.995 | locus YNL233W, strain BNI4, stronger effect = lower value 0.942 | locus YNL250W, strain rad50, stronger effect = lower value 0.936 | locus YNL271C, strain bni1, stronger effect = lower value 0.97 | locus YNL298W, strain CLA4, stronger effect = lower value 0.915 | locus YNL307C, strain MCK1, stronger effect = lower value 0.959 | locus YNL322C, strain KRE1 (second series), stronger effect = lower value 0.998 | locus YNL322C, strain KRE1, stronger effect = lower value 0.99 | locus YNR049C, strain mso1, stronger effect = lower value 1.03 | locus YNR052C, strain pop2, stronger effect = lower value 0.988 | locus YOL012C, strain htz1 0.958 | locus YOL147C, strain pex11, stronger effect = lower value 0.952 | locus YOR001W, strain rrp6, stronger effect = lower value 0.985 | locus YOR061W, strain CKA2, stronger effect = lower value 0.939 | locus YOR069W, strain VPS5, stronger effect = lower value 0.984 | locus YOR070C, strain gyp1, stronger effect = lower value 0.995 | locus YOR080W, strain dia2, stronger effect = lower value 1.01 | locus YOR083W, strain WHI5, stronger effect = lower value 0.955 | locus YOR106W, strain vam3, stronger effect = lower value 0.987 | locus YOR136W, strain idh2, stronger effect = lower value 0.957 | locus YOR144C, strain elg1, stronger effect = lower value 0.95 | locus YOR231W, strain MKK1, stronger effect = lower value 0.983 | locus YOR265W, strain rbl2, stronger effect = lower value 0.996 | locus YOR270C, strain vph1, stronger effect = lower value 0.934 | locus YOR290C, strain snf2, stronger effect = lower value 0.963 | locus YOR316C, strain cot1, stronger effect = lower value 0.99 | locus YPL051W, strain arl3, stronger effect = lower value 0.992 | locus YPL078C, strain atp4, stronger effect = lower value 0.987 | locus YPL106C, strain sse1, stronger effect = lower value 0.921 | locus YPL240C, strain hsp82, stronger effect = lower value 1.01 | locus YPL256C, strain CLN2, stronger effect = lower value 1.03 | locus YPR119W, strain clb2, stronger effect = lower value 0.992 | locus YPR141C, strain kar3, stronger effect = lower value 1 | locus YPR167C, strain met16, stronger effect = lower value 0.995 | strain wtn01, stronger effect = lower value 0.902
active: locus YDL192W, strain arf1, stronger effect = lower value 0.887 | locus YDR101C, strain arx1, stronger effect = lower value 0.897 | locus YDR195W, strain ref2 1.29 [resistant] | locus YER155C, strain BEM2 (second series), stronger effect = lower value 0.821 | locus YJL129C, strain trk1, stronger effect = lower value 1.17 [resistant] | locus YKR001C, strain vps1, stronger effect = lower value 0.877 | locus YLR320W, strain mms22, stronger effect = lower value 0.857 | locus YLR357W, strain rsc2, stronger effect = lower value 1.16 [resistant] | locus YLR371W, strain rom2, stronger effect = lower value 0.861 | locus YML032C, strain rad52, stronger effect = lower value 0.836 | locus YNL248C, strain rpa49, stronger effect = lower value 0.681 | locus YOR184W, strain ser1, stronger effect = lower value 0.836 | locus YPR163C, strain tif3, stronger effect = lower value 0.911

Reference: PubChem BioAssay AID1159580 (chemical genetic matrix, 2015)
